Reference: PubChem BioAssay (Tox21)
Records with an inconclusive call do not appear. Activity calls are given as the source filed them. Unless noted, calls follow the shape of the dose curve; as a rule, active = well fitted curve in the direction sought with a large enough effect in the repeat runs; inconclusive = weak or mixed curves; inactive = no such curve, though single readings can be large; an effect the other way counts as inactive or inconclusive.

Legend:
[1] = qHTS assay to identify small molecule antagonists of the glucocorticoid receptor (GR) signaling pathway - cell viability counter screen (AID 720693); also: nearly all actives have a fitted effect of over 55% in size
[2] = qHTS assay for identifying genotoxic compounds that show differential cytotoxicity against isogenic chicken DT40 cell lines with known DNA damage response pathways - wild type cell line (AID 743012); also: nearly all actives have a fitted effect of over 60% in size
Summary of the method: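 300 wt DT40 cells/well; cpd (DMSO) pintool-transferred after ~0.5 h at 37 C/5% CO2; 40 h incubation; CellTiter-Glo added, 30 min RT; luminescence read.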

[3] = qHTS assay for identifying genotoxic compounds that show differential cytotoxicity against isogenic chicken DT40 cell lines with known DNA damage response pathways - Rev3 mutant cell line (AID 743014); also: nearly all actives have a fitted effect of over 55% in size
[4] = qHTS assay for identifying genotoxic compounds that show differential cytotoxicity against isogenic chicken DT40 cell lines with known DNA damage response pathways - Rad54/Ku70 mutant cell line (AID 743015); also: nearly all actives have a fitted effect of over 60% in size
[5] = qHTS assay to identify small molecule antagonists of the androgen receptor (AR) signaling pathway using the MDA cell line - cell viability counter screen (AID 743041; also: nearly all actives have a fitted effect of over 45% in size)
Summary of the method: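 Viability read by CellTiter-Fluor fluorescence in the same wells as the antagonist screen, added after 15.5 h of a 16 h, 37C exposure. Human breast carcinoma MDA-kb2 AR-luc cells, compounds co-dosed with agonist R1881.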

[6] = qHTS assay to identify small molecule antagonists of the thyroid receptor (TR) signaling pathway - cell viability counter screen (AID 743064); also: nearly all actives have a fitted effect of over 50% in size
Summary of the method: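 Rat GH3 pituitary tumor cells stably expressing two TR response elements driving luciferase were plated, rested 4 h, then dosed with library compounds and T3 (1 nM final). After 23.5 h at 37 °C, CellTiter-Fluor was added for 30 min and fluorescence recorded.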

[7] = qHTS assay to identify small molecule antagonists of the thyroid receptor (TR) signaling pathway (AID 743065); also: series mostly up to about 70 µM; nearly all actives have a fitted effect of over 55% in size
Summary of the method: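 Antagonism measured as loss of luciferase signal in GH3 cells stably carrying a TRE-luciferase reporter, co-treated with compound and T3 (1 nM final) for 23.5 h at 37 C. Viability was read in the same well by CellTiter-Fluor.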

[8] = test system: thyroid hormone receptor (rat, GH3 cells); assay: qHTS assay to identify small molecule agonists of the thyroid receptor (TR) signaling pathway (AID 743066; calls by dose curve)
[9] = molecular target: Estrogen receptor (Homo sapiens) (UniProt P03372); assay: qHTS assay to identify small molecule antagonists of the estrogen receptor alpha (ER-alpha) signaling pathway (AID 743069; active = well fitted curve in the direction sought with a large enough effect in the signal ratio in the repeat runs, not every such curve was filed as active; the % refers to the signal ratio)
Summary of the method: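 Antagonist mode: compounds in DMSO were co-added with 17beta-estradiol to ER-alpha-bla HEK293 cells (2% charcoal-stripped serum) and left 18 h at 37C. Reporter inhibition was measured as FRET fluorescence after 2 h LiveBLAzer substrate at room temperature.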

[10] = qHTS assay to identify small molecule antagonists of the estrogen receptor alpha (ER-alpha) signaling pathway - cell viability counter screen (AID 743074; calls by dose curve;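 also: HEK293 cells carrying ER-alpha-UAS-bla reporter stimulated with 17beta-estradiol; nearly all actives have a fitted effect of over 45% in size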)
[11] = molecular target: Estrogen receptor (Homo sapiens) (UniProt P03372); assay: qHTS assay to identify small molecule agonists of the estrogen receptor alpha (ER-alpha) signaling pathway (AID 743075; calls by dose curve;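 also: HEK293 GripTite cells with ER-alpha and UAS-driven beta-lactamase reporter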)
[12] = molecular target: Estrogen receptor (Homo sapiens) (UniProt P03372); assay: qHTS assay to identify small molecule agonists of the estrogen receptor alpha (ER-alpha) signaling pathway using the BG1 cell line (AID 743079); also: nearly all actives have a fitted effect of over 20% in size
[13] = qHTS assay to identify small molecule antagonists of the estrogen receptor alpha (ER-alpha) signaling pathway using the BG1 cell line (AID 743080; calls by dose curve;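 also: BG1 cells stimulated with 17beta-estradiol alongside compound; series mostly up to about 70 µM; nearly all actives have a fitted effect of over 25% in size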)
Summary of the method: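 After 5 days in phenol-red-free 10% charcoal-stripped FBS medium, BG1-Luc-4E2 cells were seeded, left 24 h at 37 C, co-treated with compounds and 17beta-estradiol for 21.5 h, then assayed for viability and luciferase.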

[14] = qHTS assay to identify small molecule antagonists of the estrogen receptor alpha (ER-alpha) signaling pathway using the BG1 cell line - cell viability counter screen (AID 743081);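 also: compound given together with 17beta-estradiol as the ER stimulus; series mostly up to about 70 µM; nearly all actives have a fitted effect of over 45% in size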
[15] = molecular target: Aromatase (Homo sapiens) (UniProt P11511); assay: qHTS assay to identify aromatase inhibitors (AID 743083); also: series mostly up to about 70 µM; nearly all actives have a fitted effect of over 55% in size
[16] = qHTS assay to identify small molecule antagonists of the androgen receptor (AR) signaling pathway - cell viability counter screen (AID 743033; also: nearly all actives have a fitted effect of over 45% in size)

Measured: Potency

Chain of Estrogen receptor (Homo sapiens) (P03372 whole entry, looked up): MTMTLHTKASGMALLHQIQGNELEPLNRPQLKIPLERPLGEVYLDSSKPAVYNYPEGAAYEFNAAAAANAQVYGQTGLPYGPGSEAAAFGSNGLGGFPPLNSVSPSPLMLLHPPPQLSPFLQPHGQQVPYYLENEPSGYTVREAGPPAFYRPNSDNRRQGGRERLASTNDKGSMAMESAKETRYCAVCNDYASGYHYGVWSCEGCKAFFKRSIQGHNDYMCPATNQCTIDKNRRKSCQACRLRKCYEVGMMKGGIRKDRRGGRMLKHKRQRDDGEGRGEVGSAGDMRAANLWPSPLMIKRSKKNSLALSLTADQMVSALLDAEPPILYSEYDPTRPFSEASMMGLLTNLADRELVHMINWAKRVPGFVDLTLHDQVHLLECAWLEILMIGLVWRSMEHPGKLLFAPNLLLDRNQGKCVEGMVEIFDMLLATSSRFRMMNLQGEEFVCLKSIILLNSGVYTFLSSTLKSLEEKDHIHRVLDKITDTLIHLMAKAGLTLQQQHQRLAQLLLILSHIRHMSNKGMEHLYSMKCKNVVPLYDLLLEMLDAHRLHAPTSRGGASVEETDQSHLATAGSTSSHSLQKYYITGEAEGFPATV
Chain of Aromatase (Homo sapiens) (P11511 whole entry, looked up): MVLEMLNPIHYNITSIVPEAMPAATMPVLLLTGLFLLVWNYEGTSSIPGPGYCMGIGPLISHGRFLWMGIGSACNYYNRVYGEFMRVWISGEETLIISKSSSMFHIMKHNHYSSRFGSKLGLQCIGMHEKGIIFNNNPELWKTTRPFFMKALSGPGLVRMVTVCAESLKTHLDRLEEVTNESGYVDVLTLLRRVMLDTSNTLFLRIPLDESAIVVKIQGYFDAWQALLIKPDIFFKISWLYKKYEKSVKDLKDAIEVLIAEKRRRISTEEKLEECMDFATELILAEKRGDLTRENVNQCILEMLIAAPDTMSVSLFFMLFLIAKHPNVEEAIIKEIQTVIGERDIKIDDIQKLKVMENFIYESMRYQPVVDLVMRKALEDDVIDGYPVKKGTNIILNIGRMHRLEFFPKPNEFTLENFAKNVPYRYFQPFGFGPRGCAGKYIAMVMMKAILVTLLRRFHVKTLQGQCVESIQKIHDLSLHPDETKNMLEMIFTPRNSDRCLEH

C#CCN(C)[C@H](C)Cc1ccccc1
inactive: [1] | [2] | [3] | [4] | [5] | [6] | [7] | [8] | [9] | [10] | [11] | [12] | [13] | [14] | [15]

CN(C)CCO
inactive: [1] | [2] | [3] | [4] | [16] | [5] | [6] | [7] | [8] | [9] | [10] | [11] | [12] | [13] | [14] | [15]

CCCCCCCCCCCC#N
inactive: [1] | [2] | [3] | [4] | [16] | [5] | [6] | [7] | [8] | [10] | [14] | [15]

COC(=O)NS(=O)(=O)c1ccc(N)cc1
inactive: [1] | [2] | [3] | [4] | [5] | [6] | [7] | [8] | [9] | [10] | [11] | [12] | [13] | [14] | [15]

OC(O)C(Cl)(Cl)Cl
inactive: [1] | [2] | [3] | [4] | [16] | [5] | [6] | [7] | [8] | [10] | [14] | [15]

CC(Br)C(=O)O (stereo unspecified)
inactive: [1] | [2] | [3] | [4] | [16] | [5] | [6] | [7] | [8] | [10] | [11] | [12] | [13] | [14] | [15]

CN(C)N=O
inactive: [1] | [2] | [3] | [4] | [16] | [5] | [6] | [7] | [8] | [10] | [14] | [15]

Cc1cccc([N+](=O)[O-])c1
inactive: [1] | [2] | [3] | [4] | [16] | [5] | [6] | [9] | [10] | [12] | [13] | [14]

CC(C)C#N
inactive: [1] | [2] | [3] | [4] | [16] | [5] | [6] | [7] | [8] | [10] | [14] | [15]

Clc1ccc(Cl)cc1
inactive: [1] | [2] | [3] | [4] | [5] | [6] | [7] | [8] | [9] | [10] | [11] | [12] | [13] | [14] | [15]
